PubChem BioAssay
Activity calls are given as the source filed them.

Columns and labels:
[1] = small molecules captured by biotinylated probe aFSTL3 – biochemical, small-molecule microarray, fluorescence 635/667, stem cell growth factor project, primary screen (AID 1064); settings: higher = more signal;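 also: measures binding of the biotinylated anti-FSTL3 antibody to printed compounds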
[2] = binders from COS7 lysate, DM2A8 probe, primary screen, torsin A project, cell lysate, small-molecule microarray, fluorescence 635/667 (AID 1065); settings: higher = more signal, COS7 lysate expressing mutant human TOR1A
[3] = small molecules captured by biotinylated probe aFGF2 – biochemical, small-molecule microarray, fluorescence 635/667, stem cell growth factor project, primary screen (AID 1067); settings: higher = more signal;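 also: measures binding of biotinylated aFGF2 protein to printed compounds on slides; z-score merges feature fluorescence and signal-to-noise across triplicate slides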
[4] = small molecules captured by biotinylated probe aFGF10 – biochemical, small-molecule microarray, fluorescence 635/667, stem cell growth factor project, primary screen (AID 1071); settings: higher = more signal;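 also: score merges 667 nm spot intensity and signal to noise from triplicate slides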
[5] = molecular target: Neurogenic locus notch homolog protein 2 (Homo sapiens) (UniProt Q04721); assay: small molecules binding Notch2 protein – biochemical, small-molecule microarray, 635 nm fluorescence, stem cell growth factors, primary screen (AID 1073); settings: higher = more signal
[6] = molecular target: Pro-neuregulin-1, membrane-bound isoform (Homo sapiens) (UniProt Q02297); assay: small molecules binding neuregulin-1 protein – biochemical, small-molecule microarray, fluorescence 635/667, psychiatric disease protein project, primary screen (AID 1075); settings: NRG1 binding, 635 nm fluorescence, higher = more signal;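 also: score combines 667 nm spot fluorescence with signal to noise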
[7] = system: Neuregulin-1 EGF-like domain; assay: small molecules binding NRG1 EGF domain – biochemical, small-molecule microarray, 635 nm fluorescence, primary screen (AID 1081); settings: higher = more signal;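 also: binding of the protein to compounds printed on small-molecule microarray slides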
[8] = FRG1 expression reporter modulators in myotubes – cell-based, C2C12 myotubes, firefly/Renilla luciferase, luminescence, FRG1 inhibition for FSHD, primary screen (AID 1084); settings: FRG1 promoter luciferase, higher = more signal, called active from +8 up or from −8 down
[9] = small molecules captured by biotinylated probe aFST – biochemical, small-molecule microarray, fluorescence 635/667, stem cell growth factor project, primary screen (AID 1086); settings: higher = more signal;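 also: score merges 667 nm fluorescence with signal-to-noise of each printed compound spot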
[10] = binders of probe aHhip on microarray, primary screen, stem cell growth factor project, biochemical, small-molecule microarray, fluorescence 635/667 (AID 1087); settings: higher = more signal;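 also: score merges spot fluorescence at 667nm with spot signal to noise ratio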

Chain of Neurogenic locus notch homolog protein 2 (Homo sapiens) (Q04721 whole entry, looked up, canonical isoform): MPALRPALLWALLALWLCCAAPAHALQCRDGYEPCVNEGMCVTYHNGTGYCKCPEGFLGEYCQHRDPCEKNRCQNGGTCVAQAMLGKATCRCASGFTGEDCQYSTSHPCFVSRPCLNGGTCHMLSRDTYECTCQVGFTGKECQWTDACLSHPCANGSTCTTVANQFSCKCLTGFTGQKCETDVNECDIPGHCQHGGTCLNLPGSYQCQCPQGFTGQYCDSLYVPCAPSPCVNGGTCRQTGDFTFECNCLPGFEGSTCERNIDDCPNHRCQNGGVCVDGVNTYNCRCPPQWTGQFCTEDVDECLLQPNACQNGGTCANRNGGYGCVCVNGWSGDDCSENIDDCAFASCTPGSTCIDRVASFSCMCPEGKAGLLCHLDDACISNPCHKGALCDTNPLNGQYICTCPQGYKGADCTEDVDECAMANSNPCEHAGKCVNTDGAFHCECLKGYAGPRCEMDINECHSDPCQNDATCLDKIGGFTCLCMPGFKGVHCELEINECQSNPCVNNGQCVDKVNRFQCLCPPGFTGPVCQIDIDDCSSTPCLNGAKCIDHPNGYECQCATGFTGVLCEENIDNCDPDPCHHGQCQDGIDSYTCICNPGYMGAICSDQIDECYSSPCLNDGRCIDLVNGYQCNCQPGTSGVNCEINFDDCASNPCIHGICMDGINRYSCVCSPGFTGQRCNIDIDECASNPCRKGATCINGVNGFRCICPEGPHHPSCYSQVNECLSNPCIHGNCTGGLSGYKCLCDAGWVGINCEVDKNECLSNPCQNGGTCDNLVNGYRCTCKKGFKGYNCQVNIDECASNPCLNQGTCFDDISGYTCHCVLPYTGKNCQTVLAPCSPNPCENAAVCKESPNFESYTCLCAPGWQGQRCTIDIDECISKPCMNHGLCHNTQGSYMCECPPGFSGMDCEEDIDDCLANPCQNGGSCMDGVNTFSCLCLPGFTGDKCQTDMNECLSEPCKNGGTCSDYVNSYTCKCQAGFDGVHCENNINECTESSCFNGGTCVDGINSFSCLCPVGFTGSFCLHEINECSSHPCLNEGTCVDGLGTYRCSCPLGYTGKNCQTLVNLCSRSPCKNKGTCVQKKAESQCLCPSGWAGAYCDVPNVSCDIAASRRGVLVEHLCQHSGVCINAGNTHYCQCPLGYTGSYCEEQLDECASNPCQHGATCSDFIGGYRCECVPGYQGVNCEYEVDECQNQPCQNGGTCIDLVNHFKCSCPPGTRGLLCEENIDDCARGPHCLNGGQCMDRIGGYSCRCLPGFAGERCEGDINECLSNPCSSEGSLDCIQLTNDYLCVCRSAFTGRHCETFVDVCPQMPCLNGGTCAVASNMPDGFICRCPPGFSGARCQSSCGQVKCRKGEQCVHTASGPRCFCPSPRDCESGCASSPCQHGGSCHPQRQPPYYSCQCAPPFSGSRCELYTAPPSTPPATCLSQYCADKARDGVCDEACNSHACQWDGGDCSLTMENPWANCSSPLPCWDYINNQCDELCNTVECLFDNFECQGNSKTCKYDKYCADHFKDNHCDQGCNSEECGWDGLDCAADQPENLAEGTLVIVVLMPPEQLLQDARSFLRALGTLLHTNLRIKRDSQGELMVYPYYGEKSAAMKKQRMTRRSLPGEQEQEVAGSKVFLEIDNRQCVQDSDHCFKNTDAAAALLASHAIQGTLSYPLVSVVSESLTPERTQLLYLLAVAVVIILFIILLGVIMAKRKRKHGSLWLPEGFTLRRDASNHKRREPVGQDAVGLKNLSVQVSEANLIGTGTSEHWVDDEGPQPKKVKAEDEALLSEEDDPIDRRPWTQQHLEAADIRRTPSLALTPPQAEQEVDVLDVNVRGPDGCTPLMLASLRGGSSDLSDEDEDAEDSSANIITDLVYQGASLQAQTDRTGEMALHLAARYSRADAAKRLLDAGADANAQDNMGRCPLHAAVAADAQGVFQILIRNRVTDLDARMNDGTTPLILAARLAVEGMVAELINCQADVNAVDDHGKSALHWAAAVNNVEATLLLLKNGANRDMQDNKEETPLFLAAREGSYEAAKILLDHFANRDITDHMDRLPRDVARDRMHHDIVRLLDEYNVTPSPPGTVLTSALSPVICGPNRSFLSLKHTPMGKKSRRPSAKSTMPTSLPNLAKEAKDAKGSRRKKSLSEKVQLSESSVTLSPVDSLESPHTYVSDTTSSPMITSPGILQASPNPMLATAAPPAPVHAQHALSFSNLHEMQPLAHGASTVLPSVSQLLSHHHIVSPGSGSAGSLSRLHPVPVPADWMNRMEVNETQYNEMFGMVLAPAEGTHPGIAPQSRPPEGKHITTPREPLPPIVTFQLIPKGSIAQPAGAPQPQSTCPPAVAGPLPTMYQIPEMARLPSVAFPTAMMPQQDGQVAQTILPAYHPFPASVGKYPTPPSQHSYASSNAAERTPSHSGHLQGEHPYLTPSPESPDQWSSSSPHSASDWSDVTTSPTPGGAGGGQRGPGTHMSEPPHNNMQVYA
Chain of Pro-neuregulin-1, membrane-bound isoform (Homo sapiens) (Q02297 whole entry, looked up, the tested form may be a part, canonical isoform): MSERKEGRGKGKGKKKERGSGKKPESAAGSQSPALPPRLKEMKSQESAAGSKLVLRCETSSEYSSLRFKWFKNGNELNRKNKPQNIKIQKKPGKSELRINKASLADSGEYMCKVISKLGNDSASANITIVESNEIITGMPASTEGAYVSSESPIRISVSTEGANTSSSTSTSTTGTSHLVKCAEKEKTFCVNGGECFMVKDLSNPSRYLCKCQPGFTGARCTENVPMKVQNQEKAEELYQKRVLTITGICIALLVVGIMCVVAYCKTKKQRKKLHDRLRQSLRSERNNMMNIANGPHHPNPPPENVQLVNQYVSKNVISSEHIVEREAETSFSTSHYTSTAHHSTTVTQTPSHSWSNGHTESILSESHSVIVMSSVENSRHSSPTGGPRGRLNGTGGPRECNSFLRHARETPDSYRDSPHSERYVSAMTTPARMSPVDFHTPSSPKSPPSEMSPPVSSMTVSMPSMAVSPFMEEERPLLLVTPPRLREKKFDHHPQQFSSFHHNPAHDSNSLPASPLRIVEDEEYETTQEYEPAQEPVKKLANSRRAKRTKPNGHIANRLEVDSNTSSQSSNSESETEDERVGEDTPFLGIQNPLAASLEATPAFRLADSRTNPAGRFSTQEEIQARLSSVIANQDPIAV

Structure (SMILES) | composite z-score [1] | composite z-score [2] | composite z-score [3] | composite z-score [4] | composite z-score [5] | composite z-score [6] | composite z-score [7] | z-score [8] | composite z-score [9] | composite z-score [10]
CCCNC(=O)[C@@H]1c2ccccc2C(=O)N(Cc2ccc(OC(F)(F)F)cc2)[C@H]1c1ccc(CO)cc1 | 0.193 | -0.392 | 0.0295 | 0.0505 | 0.634 | 0.33 | 1.24 | -1.88 (inactive) | 0.0347 | -0.0237
CCOC(=O)C1=CC[C@@H](c2ccccc2)N(S(=O)(=O)c2ccc(C)cc2)[C@H]1c1ccccc1 | 0.322 | 0.13 | -0.0073 | 0.296 | 1.37 | 0.334 | 0.628 | -2.4 (inactive) | 0.77 | -0.265
CCCCC(=C=CC[C@H](O)c1ccc(OCCO)cc1)CCO | -0.253 | -0.0707 | -0.114 | -0.161 | -0.425 | 1.48 | 0.66 | -0.572 (inactive) | -0.493 | 0.0156
COC(=O)[C@@]1(Cc2ccccc2)[C@H]2c3cc(C(=O)N4CCCC4)n(CCc4ccccn4)c3C[C@H]2CN1C(=O)c1ccccc1 | 0.223 | 0.487 | -0.177 | 0.283 | 1.33 | 2.09 | 1.35 | 2.95 (inactive) | 1.18 | 0.503
COC(=O)[C@@]1(Cc2ccc(OC)cc2)[C@H]2c3cc(C(=O)N4CCCC4)n(CCc4c[nH]c5ccc(OC)cc45)c3C[C@H]2CN1C(=O)c1ccccc1 | 1.49 | 1.14 | 0.204 | 0.686 | 1.74 | 0.898 | 1.16 | 0.49 (inactive) | 1.55 | -0.161
C#CCN([C@@H](Cc1ccccc1)C(=O)OC)[C@@H](/C=C/C1CC1)[C@H](O)Cc1ccccc1 | 1.2 | 0.0218 | -0.114 | -0.181 | -0.875 | -0.445 | -0.351 | -4.13 (inactive) | -0.283 | -0.169
CCCC=C(CCC)[C@@H](NS(=O)(=O)CC12CCC(CC1=O)C2(C)C)c1ccc(C(=O)OC)cc1 (stereo not given in full) | -0.126 | 0.645 | 0.291 | 0.375 | 0.621 | 0.128 | 1.09 | 2.86 (inactive) | 0.974 | 0.274
CC(C)C(CO)N1C(=O)[C@@H]2[C@H]3C(=O)OCC=C[C@H]3OC23C=CCN(c2ccc(Cl)cc2)C(=O)[C@@H]13 (stereo not given in full) | -0.0597 | -0.61 | -0.141 | -0.385 | -0.659 | -0.7 | 0.436 | -0.459 (inactive) | -0.243 | -0.313
CC(C)[Si](C#CCCCC#N)(O[C@H](c1ccccc1)c1cn(Cc2ccccc2)nn1)C(C)C | -0.281 | 0.704 | -0.0728 | 0.335 | 0.879 | 0.048 | 1.13 | -2.06 (inactive) | 0.775 | 0.095
[N-]=[N+]=Nc1ccccc1C[C@@]1(C(N)=O)N=C(c2ccc(OCCCO)cc2)O[C@@H]1c1ccccc1N=[N+]=[N-] | 0.613 | 0.338 | -0.0751 | 0.684 | 1.45 | 0.467 | 1.26 | 0.0144 (inactive) | 0.493 | 0.0722
C=CC[C@H](OC(=O)Nc1ccc(SC)cc1)c1ccc(O)c2ccccc12 | 0.0792 | 0.104 | 0.0536 | 0.254 | 1.3 | 1.75 | 1.33 | 7.23 (inactive) | 0.385 | 0.176
O=C(Cc1ccccc1)[C@H]1C2C=CCCC(c3ccccc3)=C2CN1Cc1ccccc1 (stereo not given in full) | -0.138 | 1.24 | -0.085 | 0.0623 | -0.0515 | -0.473 | -0.122 | -1.2 (inactive) | -0.205 | 0.0722
CCCCC(O)C1C=CC2C(=O)N(C)C(=O)C2N1N(c1ccccc1)c1ccccc1 (stereo not given) | 0.555 | 1.3 | 0.0748 | 0.0636 | 1.14 | 1.25 | 0.999 | 0.667 (inactive) | 0.701 | 0.0497
CC(C)N1C(=O)C[C@@](C(=O)O)(c2ccc([N+](=O)[O-])cc2)[C@H]1c1ccc(CO)cc1 | 1 | 0.208 | -0.031 | 0.117 | -0.436 | 0.425 | 1.04 | 0.161 (inactive) | -0.322 | 0.0373
CCOC(=O)C[C@H]1[C@H](OC(=O)c2ccc(C(=O)c3ccccc3)cc2)[C@@H](NC(=O)c2ccc3ccccc3n2)c2cc(OCCCO)ccc2N1C(=O)Cc1ccc(OC)cc1 | -0.379 | 0.123 | -0.0807 | 0.289 | 0.599 | 0.252 | -0.261 | 0.673 (inactive) | 0.121 | 0.0501
C=C(/C(=C/C[C@H](OC(=O)c1ccncc1)c1ccc(CO)o1)c1cnc2ccccc2c1)C(C)C | -0.418 | 0.0906 | -0.0325 | 1.21 | 1.44 | 0.519 | 1.17 | 0.368 (inactive) | 0.106 | 0.0373
COCCOC(=O)N1C(=O)[C@@]2(c3ccccc31)[C@H](c1ccc(O)cc1)N1[C@H](c3ccccc3)[C@H](c3ccccc3)OC(=O)[C@H]1[C@@H]2C(=O)N1CCN(c2ncccn2)CC1 | -0.224 | 0.23 | 0.0019 | 0.644 | 0.618 | 0.647 | 1.07 | -1.27 (inactive) | -0.165 | -0.0903

Structure (SMILES) | composite z-score [1] | composite z-score [2] | composite z-score [3] | composite z-score [4] | composite z-score [5] | composite z-score [6] | composite z-score [7] | z-score [8] | composite z-score [9] | composite z-score [10]
[N-]=[N+]=Nc1ccccc1C[C@@]1(C(=O)N2CCOCC2)N=C(c2ccc(OCCCO)cc2)O[C@@H]1c1ccccc1 | -0.4 | -0.121 | 0.0324 | 1.11 | 1.3 | 1.06 | 1.18 | -3.93 (inactive) | 1.71 | -0.112
COc1cc2c(cc1O)C(c1ccc(CN3CCCC3)cc1)N(Cc1cc3c(cc1Br)OCO3)CC2 (stereo not given) | -0.373 | -0.311 | -0.0351 | 0.183 | 0.963 | 0.729 | 0.784 | 0.0296 (inactive) | 0.296 | -0.201
COc1ccc(C#Cc2ccc3c(c2)[C@]2(C(=O)N3)[C@H](c3ccc(O)cc3)N3[C@H](c4ccccc4)[C@H](c4ccccc4)OC(=O)[C@H]3[C@@H]2C(=O)Nc2nc3ccccc3s2)cc1 | -0.552 | -0.133 | -0.0242 | 0.534 | 1.6 | 1.69 | 1.36 | 1.33 (inactive) | 1.01 | 0.113
CO[C@H]1O[C@H](CO)[C@@H](OC(=O)Nc2ccc3c(c2)OCO3)[C@H](OC(=O)Nc2ccc3c(c2)OCO3)[C@@H]1OC(=O)Nc1ccc2c(c1)OCO2 | -0.202 | 0.584 | 0.256 | 1.21 | 1.26 | 1.78 | 1.2 | 2.2 (inactive) | 0.338 | 0.0818
CC(C)C(CO)N1C(=O)[C@@H]2C3C(=O)OCCC/C=C\[C@H]3OC23C=CCN(c2ccc4ccccc4c2)C(=O)[C@@H]13 (stereo not given in full) | -0.08 | -0.623 | -0.076 | -0.12 | -1 | 0.99 | 1.48 | 0.759 (inactive) | -0.412 | 0.176
COCC(=C=CC[C@H](O)c1ccc(OCCO)cc1)CCO | -0.144 | 1.12 | -0.161 | 0.592 | 0.124 | 1.64 | 1.42 | 0.461 (inactive) | 0.0418 | -0.0618
C#CCN(Cc1ccccc1Br)[C@H](/C=C/c1ccccc1)[C@@H](O)Cc1ccccc1 | 1.6 | -0.145 | -0.164 | -0.738 | -1.09 | -0.316 | -0.289 | -2.05 (inactive) | -0.722 | 0.0373
COc1ccc([C@H]2OC[C@@H]3C[C@H](Cc4ccccc4)C(=O)N32)cc1 | -0.458 | 0.7 | -0.0376 | 0.219 | 0.423 | -0.465 | 0.684 | 0.18 (inactive) | 0.277 | 0.107
O=C(NCc1ccc(F)cc1)[C@H]1C[C@H]2C(=O)NCC(=O)N2[C@H]1c1ccc(O)cc1 | 0.505 | 0.6 | -0.0224 | -0.162 | -0.336 | 0.964 | 1.3 | -0.428 (inactive) | 0.101 | 0.12
NC(=O)NCC#Cc1ccc2c(c1)[C@]1(C(=O)N2)[C@H](C(=O)N2CCN(c3ncccn3)CC2)[C@H]2C(=O)O[C@H](c3ccccc3)[C@H](c3ccccc3)N2[C@@H]1c1ccc(O)cc1 | -0.141 | 0.143 | -0.0328 | 0.861 | 1.17 | 0.575 | 0.664 | 0.234 (inactive) | 1.1 | 0.141
[N-]=[N+]=Nc1ccccc1C[C@]1(C(=O)N2CCOCC2)COC(c2ccc(OCCCO)cc2)=N1 | -0.0495 | 0.713 | -0.0442 | 0.261 | 1.35 | 1.38 | 1.19 | 1.71 (inactive) | 1.28 | -0.0617
COC(=O)[C@@]1(Cc2ccc(OC)cc2)[C@H]2c3cc(C(=O)N4CCCC4)n(CCO)c3C[C@H]2CN1C(=O)c1ccccc1 | 0.0734 | -0.562 | 0.418 | 1.18 | 1.55 | 1.77 | 0.764 | 1.45 (inactive) | 0.691 | 0.34
CCCCCN1CC=CC23O[C@@H]4C=CCCOC(=O)C4[C@H]2C(=O)N(CCCCCCO)[C@@H]3C1=O (stereo not given in full) | 0.0199 | -0.336 | -0.169 | 0.0401 | -0.812 | 1.98 | 0.99 | -0.457 (inactive) | -0.658 | -0.0994
COC(=O)[C@@]1(Cc2ccc(OC)cc2)[C@H]2c3cc(C(=O)N(C)C)n(Cc4ccc(OC(F)(F)F)cc4)c3C[C@H]2CN1C(=O)c1ccccc1 | 0.363 | -0.468 | -0.121 | -0.0332 | 1.58 | 1.39 | 1.44 | 2.88 (inactive) | 0.575 | 0.276
NC(=O)[C@@]1(Cc2ccccc2)COC(c2ccc(OCCCO)cc2)=N1 | 0.634 | 0.758 | -0.0594 | -0.281 | 0.29 | 1.37 | 1.16 | 1.47 (inactive) | 0.252 | -0.0684
COCCOC(=O)N1C(=O)[C@@]2(c3cc(C#CC4=CCCCC4)ccc31)[C@H](C(=O)Nc1nc3ccccc3s1)[C@H]1C(=O)O[C@H](c3ccccc3)[C@H](c3ccccc3)N1[C@@H]2c1ccc(O)cc1 | -0.528 | 1.39 | 0.0156 | 0.176 | 0.992 | 1.15 | 1.03 | 0.0402 (inactive) | 1.13 | 0.103
